# In the library only some 3.5% were active in any assay of this set; here they are far more common.
# CD11b adhes enh – enhancers of human CD11b/CD18 binding to fibrinogen; P05107+P11215; K562 CD11b/CD18 adhesion to fibrinogen, ATPlite luminescence; activation, % at 10 µM; actives 0.07% (n = 93,000); AID 1499;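 active = 10 µM primary screen giving 50% or more activity, confirmed by 40% or more on retest at that dose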
# ERa SRC1 pot – ER-alpha (human) coactivator binding potentiation | actives 1.3% (n = 86,000) | TR-FRET ERalpha-LBD/SRC-Cy5 coactivator binding, 2 h; 100 = basal binding, no effect | coactivator binding (% of control), % at 25.6 µM; in the data active = activity above about 200%;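 also: binding measured in presence of low estradiol as agonist stimulus; 0% = peptide alone without receptor and 100% = receptor with peptide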
# Target sequence (P03372 whole entry, looked up, the tested form may be a part): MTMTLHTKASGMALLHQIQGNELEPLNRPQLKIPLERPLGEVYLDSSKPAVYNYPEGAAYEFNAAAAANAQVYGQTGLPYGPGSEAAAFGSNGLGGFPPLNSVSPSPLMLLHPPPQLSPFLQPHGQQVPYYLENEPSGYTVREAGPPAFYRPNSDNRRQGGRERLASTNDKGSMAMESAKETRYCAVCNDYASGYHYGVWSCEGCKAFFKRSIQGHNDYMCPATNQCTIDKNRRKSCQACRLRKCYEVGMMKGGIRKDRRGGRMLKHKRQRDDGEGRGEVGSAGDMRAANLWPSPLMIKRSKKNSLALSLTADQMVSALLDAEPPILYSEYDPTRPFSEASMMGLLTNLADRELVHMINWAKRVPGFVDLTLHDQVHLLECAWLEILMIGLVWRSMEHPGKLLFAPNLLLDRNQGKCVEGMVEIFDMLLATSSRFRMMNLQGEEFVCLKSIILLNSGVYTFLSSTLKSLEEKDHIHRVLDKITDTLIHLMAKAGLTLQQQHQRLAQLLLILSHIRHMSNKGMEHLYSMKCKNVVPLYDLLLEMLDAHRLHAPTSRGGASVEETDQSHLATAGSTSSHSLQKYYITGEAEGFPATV
# FAK blocker – inhibitors of human focal adhesion kinase; Q05397; biochemical FAK kinase activity assay; inhibition, %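 (tested at 7 µM)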; actives 0.84% (n = 97,000); in the data active = inhibition above about 19%;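 also: 0% = DMSO and 100% = reference compound high control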
# ERa coact inh – ER-alpha (human) coactivator binding inhibition | P03372 | TR-FRET ER-alpha LBD / SRC-1 peptide, estradiol-bound | inhibition, % at 25.6 µM | actives 1.7% (n = 86,000) | AID 629; in the data active = inhibition above about 50%;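 also: 0% = receptor plus peptide control and 100% = peptide only without receptor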
# ERb coact inh – ER-beta (human) coactivator binding inhibition | TR-FRET ER-beta LBD / SRC1-Cy5 peptide binding; receptor agonist-loaded with 1 µM estradiol | inhibition, % at 25.6 µM | actives 1.3% (n = 86,000) | AID 633;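 active = compounds whose percent inhibition of the receptor-coactivator binding signal exceeds about 50% in the single-dose screen, limit read from the data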;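 also: 0% = receptor plus peptide wells without compound and 100% = peptide-only wells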
# CD11b adhes inh – inhibitors of human CD11b/CD18 binding to fibrinogen | actives 0.54% (n = 93,000) | inhibition, % at 10 µM | P05107+P11215 | K562 CD11b/CD18 adhesion to fibrinogen, ATPlite luminescence; Mn2+ added to activate the integrin | AID 1497;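 active = primary inhibition of 50% or more at 10 µM, then 40% or more on retest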
# * = called active by the depositor; . = no result given; [ ] = dose if it differs, or a comment.
SMILES,CD11b adhes enh,ERa SRC1 pot,FAK blocker,ERa coact inh,ERb coact inh,CD11b adhes inh
CCc1nc2oc3cc(OC)ccc3c(=O)c2c(=O)n1Cc1ccco1,0.9,78.2,6.8,37.3,58.6*,6.6
Cc1ccc(-c2cc3nc(-c4ccccc4)cc(N4CCOCC4)n3n2)cc1,.,174.4,-0.8,-25.1,-20.3,.
O=C(NCCc1c[nH]c2ccccc12)c1cccc(S(=O)(=O)Nc2ccccc2Cl)c1,-5.4,.,.,.,.,55.8*
O=[N+]([O-])c1ccc2c(c1)oc1ccccc12,.,110.1,3.0,4.2,2.3,.
CC(C)(C)CC(C)(C)Nc1c(-c2ccc(O)cc2)nc2cnccn12,.,78.8,2.4,-0.8,5.9,.
O=S(=O)(c1ccc2oc3ccccc3c2c1)N1CCOCC1,-4.7,97.2,-0.9,-0.6,-1.9,-0.6
Cc1cc(C(=O)OCC(=O)c2ccc(Br)s2)no1,-0.7,58.4,-3.8,58.0*,48.2,-4.3
CC1CN(C(=O)c2cc3ccccc3oc2=O)CC(C)O1 (stereo not given),1.2,92.4,.,5.2,10.7,13.8
Cc1ccc(/C=C/C(=O)C2C(=O)c3ccccc3C2=O)cc1,-11.8,.,-6.3,.,.,94.8*
Cc1ccc(C)c(N2CCN(C(=O)C3CCCN(S(=O)(=O)c4c(C)[nH]c(=O)[nH]c4=O)C3)CC2)c1 (stereo not given),8.9,106.7,-1.0,-4.1,3.7,0.6
C/C(N)=C(/C#N)C(=O)CSc1nnc(NC(C)C)s1,-3.1,1.2,2.7,96.7*[fluorescence artefact?],99.2*[fluorescence artefact?],-10.2
COc1ccccc1N/C(N)=N/c1nc(CSc2ccc(C)cc2)cc(=O)[nH]1,-1.0,257.9*[fluorescence artefact?],16.9,48.2,30.4,11.7
Cc1ccccc1NC(=O)N(CCc1nc2ccccc2[nH]1)Cc1ccccc1,.,98.0,-0.2,-8.8,0.1,.
O=C(N/N=C/c1ccc(F)cc1)c1c(O)c2ccccc2[nH]c1=O,12.6,.,.,.,.,56.3
CCOC(=O)c1sc(NC(=O)c2cccnc2)c(C#N)c1C,-9.3,.,-5.1,.,.,63.4*
CCC(c1nnnn1Cc1ccc2c(c1)OCO2)N1CCN(c2ccc(F)cc2)CC1 (stereo not given),-3.5,102.8,7.9,2.0,78.7*[fluorescence artefact?],-5.1
COc1cccc(-c2nnn(CC(=O)Nc3ccc(C)cc3C)n2)c1OC,-4.2,283.0*[fluorescence artefact?],.,26.9,30.6,5.3
COCCNC(=O)CN1C(=O)CC(C)(C)S(=O)(=O)c2ccccc21,0.5,119.8,-2.3,-7.0,-4.1,-6.2
COCCNCCOc1ccccc1-c1ccccc1,-0.5,92.0,0.0,-9.4,-6.2,-15.0
O=C(c1ccccc1)c1ccc(OCCCN2CCCCC2)cc1,-6.6,95.0,1.4,11.9,1.8,-1.4
CCOC(=O)c1c(C)cc(C)n2c1nc1ccccc12,.,113.0,-7.0,1.6,-4.7,.
CSc1nnc(Nc2ccccc2C)s1,2.3,.,1.0,.,.,-8.8
CCc1ccccc1NC(=O)C(C)n1nc([N+](=O)[O-])c(Br)c1C (stereo not given),.,.,-2.8,.,.,.
Cn1c(C(=O)NC2CCCCC2)cc2c(=O)n(C)c3ccccc3c21,10.8,150.5,1.3,27.6,21.4,-1.1
CCCCCn1c(=O)[nH]c2cc(C(=O)NCc3ccc4c(c3)OCO4)ccc2c1=O,3.0,141.3,4.2,60.5*[fluorescence artefact?],49.4,5.3
SMILES,CD11b adhes enh,ERa SRC1 pot,FAK blocker,ERa coact inh,ERb coact inh,CD11b adhes inh
Nc1ccc2nc(-c3ccc(Cl)cc3)[nH]c2c1,4.3,71.9,.,86.7*[fluorescence artefact?],43.5,3.1
COc1cc(S(=O)(=O)NC(C)C)ccc1Cl,-4.4,89.2,-2.4,65.4*[fluorescence artefact?],1.8,-2.8
CCOC(=O)c1oc2ccccc2c1NC(=O)c1ccccc1OC,.,101.6,-1.0,-10.2,-2.7,.
Cc1cc(C)c2nc(-c3ccccn3)cc(C(=O)NCc3ccco3)c2c1,41.6,83.0,2.8,66.4*,62.6*[fluorescence artefact?],-7.3
Nc1ccc(-c2nc3c(Cl)c(N)ccc3[nH]2)cc1,3.5,109.0,6.7,5.7,52.5*[fluorescence artefact?],11.0
Cc1ccc(C)c(-c2nc3ccc(N)cc3[nH]2)c1,2.1,115.8,-0.9,0.3,-5.5,-37.0
O=C(NCc1ccco1)c1cccc2ccccc12,1.0,59.8,2.9,-1.4,-5.5,-16.9
COc1cc(NC(=O)c2cccs2)c(C(=O)OCC(=O)NC(=O)NCc2ccccc2)cc1OC,36.9,344.4*,-2.2,39.3,0.9,-43.0
CC(C)(C)NC(=O)Cc1ccc(S(=O)(=O)N2CCCC2)s1,73.7,54.0,3.9,57.9*[fluorescence artefact?],39.5,-6.8
CC12CC3CC(C)(C1)CC(C(=O)Nc1nn[nH]n1)(C3)C2,-4.8,226.3*,.,-3.9,-6.4,-8.9
CCCNCC(O)Cn1c2ccccc2n2c(=O)cc(C)c(C#N)c12 (stereo not given),37.2,.,.,.,.,33.2
COc1ccc(-c2cc3nc(-c4ccccc4)cc(N4CCC5(CC4)OCCO5)n3n2)cc1,-0.4,267.1*[fluorescence artefact?],0.1,-7.2,21.2,2.6
CCOC(=O)C1CCN(C(=O)c2cn(C)c(=O)c3cc(OC)c(OC)cc23)CC1,.,.,4.7,.,.,.
Cc1nnc(SCc2nnc(-c3ccccc3Br)o2)n1-c1ccccc1,5.7,78.2,-0.2,44.4,27.7,2.7
CCOC(=O)c1c(NC(=O)CSc2nnc(-c3ccc(OC)cc3)o2)sc2c1CCC2,.,115.9,-0.1,35.4,14.6,.
CCN(C(=O)CN1CCCc2ccccc21)c1c(N)n(Cc2ccccc2)c(=O)[nH]c1=O,-0.3,105.0,.,-10.3,80.3*[fluorescence artefact?],0.5
Cc1ccc(-c2cc(C(=O)NCc3ccco3)c3ccccc3n2)o1,.,24.9,16.1,82.2*,72.6*,.
COc1ccc(CCNC(=O)Cn2nnc(-c3cccc(OC)c3OC)n2)cc1OC,0.1,101.2,0.4,-2.9,10.2,0.1
Cc1cccn2c(=O)c3cc(C#N)c(=NC(=O)c4ccccc4)n(Cc4ccco4)c3nc12,.,176.9,.,62.5*[fluorescence artefact?],41.5,.
CCn1c(SCC(=O)N2CCOCC2)nc2oc3c(Cl)cc(Cl)cc3c(=O)c2c1=O,.,64.4,0.0,65.2*[fluorescence artefact?],51.9*,.
O=C1Nc2cc3c(cc2Sc2ccccc21)OCCO3,-6.0,233.7*[fluorescence artefact?],8.3,7.5,7.7,-2.6
O=C(Cn1c(/C=C/c2ccccc2)nc2ccccc21)Nc1ccc(F)cc1,16.3,.,.,.,.,13.5
CC(C)Cn1c(N)c(C(=O)NCC2CCCO2)c2nc3ccccc3nc21 (stereo not given),-3.0,56.1,17.1,4.5,-3.7,13.3
OCCN1CCN(c2nc(NCc3ccco3)c3ccccc3n2)CC1,.,137.5,-0.7,-8.7,-6.0,.

# Compound activity as filed in PubChem.
